Source: PubChem BioAssay
This is a sample that favours compounds with a hit; in the whole collection about 19% have one here.
TDP1 cell noCPT – qHTS for Inhibitors of human tyrosyl-DNA phosphodiesterase 1 (TDP1): qHTS in cells in absence of CPT. Potency, µM (series often up to 46.2 µM), for inactives: top-dose activity change, negative = growth inhibition, usual class: inhibitors. DT40 Tdp1-/- hTDP1 cells, no CPT, ATP luminescence, 48 h. 420,000 tested, 15% active; also: potency is read from the fitted curve at half-maximal effect; nearly all actives have a fitted effect of over 55% in size
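Stably hTDP1-transfected Tdp1-null chicken DT40 cells were treated with library compounds minus camptothecin and grown for at least 48 hr at 37 °C, after which cellular ATP was quantified by luminescence.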
IL-1B inflam inh – qHTS for Inhibitors of Inflammasome Signaling: IL-1-beta AlphaLISA Primary Screen | activity change, % at 57.5 µM | THP-1 LPS/ATP IL-1B secretion, AlphaLISA, 16 h; hits give low values | 360,000 tested, 4.7% active | AID 743279, 2014; in the data active = activity change below about -50%; inconclusive = mostly about -30% to -49%
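THP-1 cells pretreated 1 hr with compounds (up to 57.5 uM final), then stimulated with LPS (250 ng/mL final) plus ATP (1.25 mM final); secreted IL-1B measured by AlphaLISA after 16 hr, decreased signal indicating inhibition.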
TDP1 cell CPT – qHTS for Inhibitors of human tyrosyl-DNA phosphodiesterase 1 (TDP1): qHTS in cells in presence of CPT. chicken DT40 Tdp1-/-;hTDP1 cells + 20 nM CPT, ATP luminescence, 48 h. Potency, µM (series often up to 46.2 µM), for inactives: top-dose activity change, negative = growth inhibition, usual class: inhibitors. 420,000 tested, 12% active. AID 686979, 2013; also: potency is read from the fitted curve at half-maximal effect; nearly all actives have a fitted effect of over 55% in size
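Chicken DT40 Tdp1-/- cells stably complemented with human TDP1 were seeded at 400 cells/well in medium containing 20 nM camptothecin, exposed to pin-transferred compounds, and grown at 37 °C for at least 48 hr. Viability was read as ATP luminescence.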
HT1080-NT tox – qHTS for induction of synthetic lethality in tumor cells producing 2HG: qHTS for the HT-1080-NT fibrosarcoma cell line; HT-1080-NT fibrosarcoma viability, CellTiter-Glo ATP luminescence, 48 h; Potency, µM (top dose mostly 46.1 µM), for inactives: top-dose activity, negative = less viability, hits mostly cytotoxic; 360,000 tested, 1.6% active; AID 686970, 2013;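 also: NT is the 2HG producing partner of a matched IDH1 knockdown line; potency is read from the fitted curve at half-maximal effect; 0% = DMSO-treated cells and -100% = media-only wells without cells; nearly all actives have a fitted effect of over 55% in size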
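Fibrosarcoma NT cells, 750 per well in 5% FBS RPMI, were exposed to compound for 48 hours. Viability: CellTiter-Glo luminescence.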
HT1080 IDH1KD tx – qHTS for induction of synthetic lethality in tumor cells producing 2HG: qHTS for the HT-1080-IDH1KD cell line; AID 686971, 2013; Potency, µM (top dose mostly 46.1 µM), without a hit: at the top dose activity, negative = toxicity, usual class: cytotoxic; 360,000 tested, 2% active; HT-1080 IDH1 knockdown viability, ATP luminescence, 48 h;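 also: potency is read from the fitted curve at half-maximal effect; 0% = DMSO wells and -100% = cell-free medium wells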
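Knockdown cells (IDH1KD HT-1080) received compounds 2 h after plating at 750 cells/well and were kept 48 h at 37 °C in 5% FBS RPMI. A CellTiter-Glo luminescence read gave % activity for curve fitting.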
The depositor's hits bear a star. Unless noted, calls follow the shape of the dose curve; as a rule, active = well fitted curve in the direction sought with a large enough effect; inconclusive = small, poorly fitted or top-dose-only effect, or another doubt; inactive = no such curve, though single readings can be large; an effect the other way counts as inactive or inconclusive. Unless noted, % is scaled to controls: 0 for no effect and ±100 for the full control effect.

Results for O=C(COc1ccccc1Cl)Nc1ccc(NC(=O)c2ccco2)cc1 ?
TDP1 cell noCPT: 4.4%; IL-1B inflam inh: -59.4*; TDP1 cell CPT: -4.1%; HT1080-NT tox: 9.5%; HT1080 IDH1KD tx: 5.6%

What do the screens show for `COc1ccccc1NC(=O)N(C)C[C@@H]1OCc2cnnn2CCCC(=O)N([C@@H](C)CO)C[C@H]1C`?
TDP1 cell noCPT: -5.5%; IL-1B inflam inh: 12.8; TDP1 cell CPT: -8.4%; HT1080-NT tox: 14.5%; HT1080 IDH1KD tx: 9.9%

How did CC(=O)c1ccc(NC(=O)C(C)n2nc(-c3ccccc3)ccc2=O)cc1 (configuration not stated) do in these assays?
TDP1 cell noCPT: -5.9%; TDP1 cell CPT: -1.3%

What do the screens show for `Cc1nc2c(-c3ccc(F)cc3)c(C)nn2c(C)c1CCC(=O)Nc1ccccc1F`?
TDP1 cell noCPT: -18.0%; IL-1B inflam inh: -23.3; TDP1 cell CPT: inconclusive; HT1080-NT tox: -0.6%; HT1080 IDH1KD tx: 4.8%

How did Cc1cccc(CN2CCN(C(=O)c3ccccc3F)CC2)c1 do in these assays?
TDP1 cell noCPT: -3.7%; IL-1B inflam inh: inconclusive; TDP1 cell CPT: -8.3%; HT1080-NT tox: 21.8%; HT1080 IDH1KD tx: 24.1%

How did Cc1cccc(OC(C)C(=O)Nc2ncn[nH]2)c1 (configuration not stated) do in these assays?
TDP1 cell noCPT: 6.1%; TDP1 cell CPT: 6.6%

What do the screens show for `CCOc1ccc(C(C)NC(=S)NC2CCCCC2)cc1` (configuration not stated)?
TDP1 cell noCPT: inconclusive; IL-1B inflam inh: -8.9; TDP1 cell CPT: inconclusive; HT1080-NT tox: inconclusive; HT1080 IDH1KD tx: -26.6%

Results for c1ccc(Oc2c3ccccc3nc3ccccc23)cc1 ?
TDP1 cell noCPT: 20.6µM*; IL-1B inflam inh: 11.1; TDP1 cell CPT: inconclusive; HT1080-NT tox: inconclusive; HT1080 IDH1KD tx: inconclusive

Results for COc1ccc2c(c1)C(C)=CC(C)(C)N2C(=O)CSc1nnc(-c2ccc(C)cc2)o1 ?
TDP1 cell noCPT: inconclusive; IL-1B inflam inh: -7.5; TDP1 cell CPT: inconclusive; HT1080-NT tox: inconclusive; HT1080 IDH1KD tx: inconclusive

How did COc1ccc(Cl)cc1N(CC(=O)NC(C)(C)C)S(=O)(=O)c1ccc(C)c([N+](=O)[O-])c1 do in these assays?
TDP1 cell noCPT: 20.6µM*; IL-1B inflam inh: 16.7; TDP1 cell CPT: 16.4µM*; HT1080-NT tox: -12.1%; HT1080 IDH1KD tx: -14.5%

How did O=C(NC1CCCC1)c1cccc2c1C(=O)c1ccc(N3CCCCC3)cc1S2(=O)=O do in these assays?
TDP1 cell noCPT: inconclusive; IL-1B inflam inh: 12.2; TDP1 cell CPT: inconclusive; HT1080-NT tox: 2.7%; HT1080 IDH1KD tx: -6.8%

Results for COc1ccc(N2CCN(C(=O)CSc3nc4nc(C)cc(C)n4n3)CC2)cc1 ?
TDP1 cell noCPT: -24.0%; IL-1B inflam inh: -1.4; TDP1 cell CPT: inconclusive; HT1080-NT tox: -1.2%; HT1080 IDH1KD tx: -8.6%

What do the screens show for `CC(C)c1ccc(OC(=O)c2cccc(S(=O)(=O)N3CCN(C)CC3)c2)cc1`?
TDP1 cell noCPT: 18.4µM*; IL-1B inflam inh: inactive; TDP1 cell CPT: inconclusive; HT1080-NT tox: -17.7%; HT1080 IDH1KD tx: -16.7%

How did Cc1ccc(C(=O)CSc2nc3cc(C(=O)NC4CCCC4)ccc3c(=O)n2CC2CCCO2)cc1 (configuration not stated) do in these assays?
TDP1 cell noCPT: -16.4%; TDP1 cell CPT: -6.5%

How did N#Cc1c(Oc2ccc3ccccc3c2)sc(C(=O)c2ccccc2)c1N do in these assays?
TDP1 cell noCPT: inconclusive; IL-1B inflam inh: -107.0*; TDP1 cell CPT: inconclusive; HT1080-NT tox: -8.1%; HT1080 IDH1KD tx: 0.2%
